# Sampled rows, rich in hits. Any-hit rate of the full collection: about 19%.
# IL-1B inflam inh: inhibitors of inflammasome signaling (IL-1 beta secretion) | activity change, % at 57.5 µM | hit rate 4.7% among 360,000 | THP-1 LPS/ATP IL-1B secretion, AlphaLISA, 16 h; stronger effect = lower value | AID 743279; in the data active means activity change below about -50%; inconclusive means mostly about -30% to -49%; further: on the % scale 0 is the no-effect control and ±100 the full control effect
#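 THP-1 cells pretreated 1 hr with compounds (up to 57.5 uM final), then stimulated with LPS (250 ng/mL final) plus ATP (1.25 mM final); secreted IL-1B measured by AlphaLISA after 16 hr, decreased signal indicating inhibition.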
# TDP1 cell CPT: growth inhibition of DT40 Tdp1-/-;hTDP1 cells with camptothecin (screen for TDP1 inhibitors); chicken DT40 Tdp1-/-;hTDP1 cells + 20 nM CPT, ATP luminescence, 48 h; Potency, µM (doses to about 46.2 µM), for the others: top-dose activity change, negative = growth inhibition, actives largely listed as inhibitors; hit rate 12% among 420,000; AID 686979; further: potency means the concentration at half of the fitted maximal effect; on the % scale 0 is the no-effect control and ±100 the full control effect; nearly all actives have a fitted effect of over 55% in size
#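 Chicken DT40 Tdp1-/- cells complemented with human TDP1, 400 cells/well, exposed to compounds plus 20 nM camptothecin for at least 48 h at 37 C; viability read as ATP content by CellTiter-Glo luminescence.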
# SW480 rerep: inducers of DNA re-replication in SW480 colon cancer cells. SW480 DNA re-replication, Hoechst DNA content imaging, 48 h. Potency, µM (titrated, usually from 46.1 µM), without a hit: top-dose re-replication activation, usual class: activators. hit rate 1.8% among 340,000. AID 624297; further: potency means the concentration at half of the fitted maximal effect; % of control where 0% means no effect; nearly all actives have a fitted effect of over 55% in size
#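 Per well, 250 cells were exposed to pinned compound for 48 hr. Nuclear DNA was visualised with Hoechst (40 min, 37 C) and total object intensity recorded by fluorescence scanning.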
# BCR signal inh: inhibitors of chronic active B-cell receptor signaling; ABC-DLBCL IkBa-CBG/CBR reporter, luminescence ratio, 4 h; Potency, µM (highest dose often 46.1 µM), for inactives: at the top dose activity change, negative = inhibition, usual class: inhibitors; hit rate 0.05% among 340,000; AID 493014; active means well fitted inhibition curve with a large enough effect in the signal ratio, with a control signal flat, not every such curve was filed as active; inconclusive means small, poorly fitted or top-dose-only effect, or effect the other way, or a change in a side signal; the % refers to the signal ratio;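 further: potency means the concentration at half of the fitted maximal effect; plate controls were basal doxycycline-induced cells for no effect and cells given 10 µM MG132 for full effect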
#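 TMD8 human ABC-DLBCL cells with doxycycline-inducible IκBα–green luciferase fusion and unfused red luciferase, in 0.5% FBS medium; compounds up to 46 uM, 4 h at 37C. Green/red luminescence ratio, filter-overlap corrected, fitted to concentration-response curves.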
# DT40 TDP1 no CPT: qHTS for Inhibitors of human tyrosyl-DNA phosphodiesterase 1 (TDP1): qHTS in cells in absence of CPT; Potency, µM (titrated, usually from 46.2 µM), without a hit: at the top dose activity change, negative = growth inhibition, usual class: inhibitors; hit rate 15% among 420,000; AID 686978, 2013; DT40 Tdp1-/- hTDP1 cells, no CPT, ATP luminescence, 48 h; further: potency means the concentration at half of the fitted maximal effect; on the % scale 0 is the no-effect control and ±100 the full control effect; nearly all actives have a fitted effect of over 55% in size
#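 DT40 Tdp1-/-;hTDP1 cells, no CPT (DMSO vehicle only), 400 cells/well; compounds pin-transferred; ≥48 hr, 37 °C; CellTiter-Glo 30 min RT dark, luminescence read.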
# MCF10A rerep: DNA re-replication induction in MCF 10a cells | MCF 10A DNA re-replication, Hoechst nuclear intensity, 48 h | Potency, µM (doses to about 46.1 µM), inactives show at the top dose activity, positive = re-replication, usual class: activators | hit rate 2.9% among 350,000 | AID 624296; further: potency means the concentration at half of the fitted maximal effect; % of control where 0% means no effect; nearly all actives have a fitted effect of over 50% in size
# * = called active by the depositor; ? = inconclusive; · = no result given. Unless noted, the call rests on the fitted dose curve; in most records, active means well fitted curve in the direction sought with a large enough effect; inconclusive means small, poorly fitted or top-dose-only effect, or another doubt; inactive means no such curve, though single readings can be large; an effect the other way counts as inactive or inconclusive.
SMILES,IL-1B inflam inh,TDP1 cell CPT,SW480 rerep,BCR signal inh,DT40 TDP1 no CPT,MCF10A rerep
O=C(Nc1cccnc1)C1CCCN(S(=O)(=O)c2cccc3nsnc23)C1 (centres undefined),4,-27%,-3%,?,?,5%
Cc1cccc(NC(=O)COC(=O)c2c(-c3ccccc3)noc2C)c1,0,?,·,·,?,·
C=CCc1cccc(/C=N/NC(=O)CCC(=O)Nc2ccc(F)cc2)c1O,124,9.2µM*,?,-1%,8.2µM*,18%
Cn1c(=O)[nH]c(=O)c2c1nc(CN1CCN(c3cccc(Cl)c3)CC1)n2CCN1CCOCC1,-13,4%,-8%,14%,?,-8%
COc1ccc(CN2CCC3(CCC(CNC(=O)C4CCCO4)O3)CC2)c(C)c1C (centres undefined),·,?,·,·,-10%,·
COc1cc2c(cc1OC)C(c1ccc(Br)cc1)NCC2 (centres undefined),-52*,?,-4%,·,?,9%
Cc1cc(C)c(Cn2c3ccccc3c3cnn(CC(=O)NCc4ccccn4)c(=O)c32)c(C)c1,31,21µM*,?,-1%,23µM*,?
CCc1ccc(NC(=O)C(=O)NCC(c2cccnc2)N2CCN(C)CC2)cc1 (centres undefined),·,-23%,·,·,?,·
Cc1occc1C(=O)NC(C)C12CC3CC(CC(C3)C1)C2 (centres undefined),-18,?,-7%,29%,?,?
COc1ccc(C(=O)Nc2cc(NC(=O)c3ccco3)ccc2OC)cc1Cl,·,-3%,·,·,-4%,·
Brc1ccc(CN2CCN(c3ccccn3)CC2)s1,-83*,-9%,-1%,19%,-19%,7%
CCOC(=O)c1cccc(NC(=O)c2cn(-c3cccc(OC)c3)c(=O)c3ccccc23)c1,·,-4%,·,·,-15%,·
Cc1ccccc1CN1CCN(S(=O)(=O)c2ccc(Cl)s2)CC1,-8,23µM*,-1%,-1%,?,9%
CCCC(=O)O[C@]1(C(=O)CO)CCC2[C@@H]3CCC4=CC(=O)CC[C@]4(C)C3C(O)C[C@]21C (some centres undefined),·,·,2%,·,·,7%
O=C(OCC(=O)N1CCc2ccccc21)[C@@H]1CC(O)CN1S(=O)(=O)c1ccccc1[N+](=O)[O-] (some centres undefined),-15,21µM*,-1%,?,18µM*,-3%
CCOC(=O)c1cnc(-n2nc(C)cc2C)nc1NC1CCCC1,24,1.3µM*,-14%,?,1.3µM*,0%
Cc1ccc(C(=O)Nc2ccc3c(c2)N(C)C(=O)c2ccccc2S3)cc1,·,5.2µM*,·,-16%,2.3µM*,·
Cc1ccc(NC(=O)c2cncc(Br)c2)nc1,-21,-9%,16%,?,6%,?
O=C(Nc1ccc2ccccc2c1)c1nc(S(=O)(=O)Cc2ccccc2F)ncc1Cl,·,0.71µM*,·,·,1.3µM*,·
CCN(CC)S(=O)(=O)c1cccc(C(=O)N/N=C/c2cc(OC)c(O)c(OC)c2)c1,5,-29%,-2%,-9%,?,3%
COc1ccc(N(CC(=O)N/N=C(\C)c2ccc(OC)c(OC)c2)S(=O)(=O)c2ccccc2)cc1,2,9%,-2%,?,0%,7%
COc1ccc(NC(=O)CN2C(=O)CCn3nc(-c4cccn4C)cc32)cc1,·,2%,·,·,8%,·
Cc1ccc2nccnc2c1,·,3.5µM*,·,·,3.2µM*,·
COc1cccc(OCC(=O)Nc2nnc3n2CCS3)c1,·,-19%,·,·,-1%,·
O=C(NNC1=Nc2ccccc2SC1)c1ccc(Cl)cc1,57,6.5µM*,18µM*,?,12µM*,?
SMILES,IL-1B inflam inh,TDP1 cell CPT,SW480 rerep,BCR signal inh,DT40 TDP1 no CPT,MCF10A rerep
CC(C)NC(=O)CCN1C(=O)c2ccccc2Sc2ncccc21,0,-9%,?,-1%,25%,1%
COc1ccc(/C(C)=N/Nc2ccc(C(=O)O)cc2)c(OC)c1,28,-27%,-2%,?,-19%,-5%
Cc1ccccc1C(=O)N1CCC(C(=O)NN2C(=O)NC3(CCCCC3)C2=O)CC1,-14,2%,6%,1%,18%,1%
c1cncc(CNc2ncncc2-c2ccc3c(c2)OCO3)c1,·,6.5µM*,·,·,10µM*,·
C=CCc1ccccc1OCCNCc1ccccc1,-91*,?,3%,-10%,16µM*,11%
CCOC(=O)c1cccc(NC(=O)CCc2c(C)nn(-c3ccc(N4CCOCC4)nn3)c2C)c1,·,29µM*,·,·,?,·
O=C1C=CCC(/C=C/c2ccccc2)O1 (centres undefined),-103*,2.3µM*,16µM*,?,3.7µM*,15µM*
COc1ccc(C(CC(=O)Nc2cccc(C)c2C)N2Cc3ccccc3C2=O)cc1 (centres undefined),·,13µM*,·,·,16µM*,·
O=C(CSc1nc2ccccc2[nH]1)Nc1ccc(F)cc1,-26,-12%,-4%,?,2%,19%
CC[C@]1(c2cccc(C)c2)C(=O)N(C(=O)OC)N1C(=O)OC,-105*,5.2µM*,1%,9%,13µM*,?
CCOC(=O)C1CCCN(c2cc(C)nc3c(-c4ccccc4OC)c(C)nn23)C1 (centres undefined),·,13µM*,·,?,?,·
COc1cccc(/C=N/n2c(CO)nc3ccccc32)c1OC,-22,-9%,-5%,5%,-30%,?
C=CCn1c(SCC(=O)c2ccc(O)c(O)c2)nnc1-c1ccc(OC)cc1,52,21µM*,?,-2%,16µM*,-7%
Cc1ccc(-n2c(=O)c3c(C)c(C(=O)N(C)C)sc3n(CC(=O)N(C)c3ccccc3)c2=O)cc1C,·,-27%,·,-5%,-26%,·
COc1ccccc1Nc1nn2c(=O)c3ccc(C(=O)NCc4cccs4)cc3nc2s1,·,13µM*,·,?,16µM*,·
